Assay outcomes (PubChem)
Shown are actives, neighbours in structure and some others; about 11% of the full set was active somewhere.
3T3 cytotox = kills NIH 3T3 cells. NIH 3T3 viability, CellTiter-Glo ATP luminescence, 48-72 h. Potency, µM (highest dose often 96.7 µM), inactives show at the highest dose activity change, negative = cytotoxicity, actives largely listed as inhibitors. 4.3% of 94,000 active. AID 1345082; active = well fitted curve in the direction sought with a large enough effect; inconclusive = small, poorly fitted or top-dose-only effect, or another doubt; inactive = no such curve, though single readings can be large; an effect the other way counts as inactive or inconclusive; also: % is scaled to controls: 0 for no effect and ±100 for the full control effect; nearly all actives have a fitted effect of over 55% in size
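NIH 3T3 cells at 400 cells/well received 23 nL of compound by pintool and were incubated 48 or 72 h at 37 °C. Viability was read as ATP-coupled CellTiter-Glo luminescence.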
NPR1 antag = blocks ANP-stimulated signaling of human Npr1 receptor; AID 1347048; Potency, µM (highest dose often 46.3 µM), for inactives: at the highest dose activity change, negative = inhibition, most hits filed as inhibitors; HEK293 hNpr1 GloSensor cGMP, ANP-stimulated luminescence; 1.6% of 76,000 active; also: % is scaled to controls: 0 for no effect and ±100 for the full control effect; nearly all actives have a fitted effect of over 60% in size
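Compound pre-incubated 30 min at room temperature on GloSensor-loaded HEK293 cells stably carrying hNpr1 and the pGS-40F cGMP biosensor. Stimulation uses hNppA at 0.1 nM final; luminescence is taken at baseline and 20 min post-agonist.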
HEK293 tox = cytotoxic compounds in HEK 293 cells; HEK 293 viability, ATP luminescence (CellTiter-Glo), 48-72 h; Potency, µM (top dose mostly 115 µM), for inactives: at the top dose activity change, negative = cytotoxicity, usual class: inhibitors; 6.6% of 94,000 active; AID 1345083; active = well fitted curve in the direction sought with a large enough effect; inconclusive = small, poorly fitted or top-dose-only effect, or another doubt; inactive = no such curve, though single readings can be large; an effect the other way counts as inactive or inconclusive; also: % is scaled to controls: 0 for no effect and ±100 for the full control effect; nearly all actives have a fitted effect of over 60% in size
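Viability of HEK 293 cells, plated at 250 cells/well, was judged by cellular ATP after compound treatment for 48 or 72 hr. Luminescence was imaged 10 min after CellTiter-Glo addition at room temperature.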
FLuc inh = Photinus pyralis luciferase inhibition; 2.5% of 76,000 active; purified P. pyralis luciferase, luminescence, biochemical; Potency, µM (titrated, usually from 115 µM), usual class: inhibitors; AID 1347043; active = well fitted curve in the direction sought with a large enough effect; inconclusive = small, poorly fitted or top-dose-only effect, or another doubt; inactive = no such curve, though single readings can be large; an effect the other way counts as inactive or inconclusive; also: % is scaled to controls: 0 for no effect and ±100 for the full control effect; nearly all actives have a fitted effect of over 65% in size
Target sequence (P08659 whole entry, looked up): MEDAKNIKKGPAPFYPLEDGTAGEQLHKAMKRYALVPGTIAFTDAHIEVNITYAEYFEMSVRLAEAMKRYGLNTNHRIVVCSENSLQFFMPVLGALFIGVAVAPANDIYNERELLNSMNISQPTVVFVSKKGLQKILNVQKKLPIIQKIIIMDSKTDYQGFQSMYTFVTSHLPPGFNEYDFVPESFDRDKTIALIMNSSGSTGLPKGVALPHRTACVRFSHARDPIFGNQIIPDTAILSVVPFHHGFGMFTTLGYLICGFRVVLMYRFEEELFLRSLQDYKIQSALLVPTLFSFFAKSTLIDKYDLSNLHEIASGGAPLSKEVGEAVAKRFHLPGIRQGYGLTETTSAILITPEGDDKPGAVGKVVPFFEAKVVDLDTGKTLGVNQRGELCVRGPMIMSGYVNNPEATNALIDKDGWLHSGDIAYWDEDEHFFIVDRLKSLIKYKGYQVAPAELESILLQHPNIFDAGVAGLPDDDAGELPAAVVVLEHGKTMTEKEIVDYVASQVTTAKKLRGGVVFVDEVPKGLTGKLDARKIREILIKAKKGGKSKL
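Biochemical qHTS: compound (6-point titration) added to 10uM D-luciferin plus 10uM ATP in Tris acetate pH 7.5 buffer with Mg, Tween-20 and BSA, then purified enzyme at 10nM; light output imaged.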
Npr1 antag conf = hNpr1 antagonism, confirmation assay; shares compounds with NPR1 antag; HEK293 hNpr1 cGMP GloSensor luminescence, ANP-stimulated; Potency, µM (series often up to 57.6 µM), without a hit: top-dose activity change, negative = inhibition, usual class: inhibitors; 76% of 1,400 active; also: nearly all actives have a fitted effect of over 70% in size
NPR2 antag = hNpr2 antagonism, selectivity versus Npr1. shares compounds with NPR1 antag. HEK293 hNpr2 GloSensor cGMP luminescence, CNP-stimulated. Potency, µM (highest dose often 57.6 µM), without a hit: at the top dose activity change, negative = inhibition, actives largely listed as inhibitors. 67% of 1,400 active. AID 1347046; also: nearly all actives have a fitted effect of over 70% in size
FLuc inh counter = counter-screen for Npr1 antagonists: firefly luciferase inhibitors; shares compounds with NPR1 antag; purified FLuc enzyme, luminescence, Km substrate; Potency, µM (highest dose often 57.6 µM), for inactives: at the highest dose activity change, negative = inhibition, usual class: inhibitors; 0.7% of 1,400 active; AID 1347047; active = well fitted curve in the direction sought with a large enough effect; inconclusive = small, poorly fitted or top-dose-only effect, or another doubt; inactive = no such curve, though single readings can be large; an effect the other way counts as inactive or inconclusive; also: 0% is about no effect
GloSensor cGMP = counter-screen for Npr1 antagonists: GloSensor control cell line | Potency, µM (series often up to 57.6 µM), for the others: at the highest dose activity change, negative = inhibition, actives largely listed as inhibitors | 69% of 1,400 active | AID 1347051 | shares compounds with NPR1 antag | HEK293 GloSensor cGMP, SNP-stimulated, luminescence; also: % is scaled to controls: 0 for no effect and ±100 for the full control effect; nearly all actives have a fitted effect of over 70% in size
* = called active by the depositor; [ ] = another dose, or the depositor's remark. Unless noted, calls follow the shape of the full dose curve. Potency is read from the fitted curve at half-maximal effect.

How did Cc1nn2c(c1-c1ccccc1[S+](C)(=O)[O-])N(Cc1ccc(C(=O)O)s1)CCC2 do in these assays?
3T3 cytotox: 12.6µM*; NPR1 antag: 3.16µM*; HEK293 tox: inconclusive; FLuc inh: inactive; Npr1 antag conf: 9.94µM*; NPR2 antag: 28µM*; FLuc inh counter: 2.5%[86.2 µM]; GloSensor cGMP: 4.98µM*

How did COc1ccc(-c2noc(CC3CCN(C(=O)COc4ccc(C)cc4)CC3)n2)cc1 do in these assays?
3T3 cytotox: inconclusive; NPR1 antag: 6.31µM*; HEK293 tox: inconclusive; FLuc inh: inactive; Npr1 antag conf: 7.69µM*; NPR2 antag: 8.62µM*; FLuc inh counter: -12.5%; GloSensor cGMP: 8.62µM*

How did COc1ccc(C(=O)N[C@H]2CO[C@H]3[C@@H]2OC[C@@H]3n2cc(CN(C)Cc3ccccc3)nn2)cc1 do in these assays?
3T3 cytotox: -37.4%; NPR1 antag: 0.7%; HEK293 tox: -21.7%; FLuc inh: inactive

How did Cc1ccc(C(=O)NC2CCN(c3ccc4nnc(-c5ccccc5)n4n3)CC2)cc1 do in these assays?
3T3 cytotox: -7.3%; HEK293 tox: inconclusive

How did Cc1ccccc1-c1cnc2[nH]cc(CC(=O)N3CCOCC3)c2c1 do in these assays?
3T3 cytotox: -55.5%[138 µM]; NPR1 antag: 2.82µM*; HEK293 tox: 112µM*; FLuc inh: inactive; Npr1 antag conf: 2.8µM*; NPR2 antag: 4.44µM*; FLuc inh counter: -0.7%[86.2 µM]; GloSensor cGMP: 2.22µM*

What do the screens show for `CN(C)c1ccc(CN2CCn3c(nn(-c4ccc([N+](=O)[O-])cc4)c3=O)C2)cc1`?
3T3 cytotox: inconclusive; NPR1 antag: 11.2µM*; HEK293 tox: 31.6µM*; FLuc inh: inactive; Npr1 antag conf: 17.2µM*; NPR2 antag: 19.3µM*; FLuc inh counter: 2.7%[86.2 µM]; GloSensor cGMP: 13.7µM*

What do the screens show for `O=C1NC2(CCN(Cc3ccc(OC(F)(F)F)cc3)C2)OCc2ccccc21` (centres undefined)?
3T3 cytotox: -18.2%; NPR1 antag: inconclusive; HEK293 tox: 79.4µM*; FLuc inh: inactive; Npr1 antag conf: 21.7µM*; NPR2 antag: 21.7µM*; FLuc inh counter: 1.7%; GloSensor cGMP: 17.2µM*

How did C=CCN1CC2(CCC1=O)CCN(c1nccc(C(F)(F)F)n1)CC2 do in these assays?
3T3 cytotox: inconclusive; NPR1 antag: 3.4%; HEK293 tox: inconclusive; FLuc inh: inactive

Results for N#Cc1cccc(CN2CCCC(c3[nH]ccc3C(N)=O)C2)c1 (centres undefined) ?
3T3 cytotox: -14.7%; NPR1 antag: -1.5%; HEK293 tox: -22.0%; FLuc inh: inactive

How did CC(C)NC(=O)c1cc(-c2cccc(C(F)(F)F)c2)c2nncn2n1 do in these assays?
3T3 cytotox: -6.5%; HEK293 tox: -4.1%

What do the screens show for `CN(Cc1ccccc1)Cc1cn([C@H]2CO[C@H]3[C@@H]2OC[C@@H]3NC(=O)NCc2ccccc2)nn1`?
3T3 cytotox: -23.2%; NPR1 antag: -1.5%; HEK293 tox: -18.1%; FLuc inh: inactive
